“And” between values parts separate entries of the source, which are not always exact repeats. Identical values can stand only once. More than one record can exist for a structure, and the calls need not agree. The source made the active and inactive calls. Rule for the calls: active = hit-call score of the fitted dose curve at least 0.9, where 1 is the maximum; inactive = score below 0.9.
Assays:
[1] = BSK_CASM3C_SRB: Viability Assessment in the BioMAP Diversity Plus: CASM3C Assay (AID 2283050); details: primary human coronary artery smooth muscle cells;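 note: cells exposed to compound for 24 h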
[2] = read-out: Thrombomodulin, THBD (gene 7056); experiment: BSK_CASM3C_Thrombomodulin: BioMAP Diversity Plus: CASM3C Assay for Thrombomodulin Biomarker Activity (AID 2283051); details: primary human coronary artery smooth muscle cells; actives raise or lower the signal;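 note: thrombomodulin protein level measured by ELISA 24 h after dosing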
[3] = read-out: Tissue Factor, F3 (gene 2152); experiment: BSK_CASM3C_TissueFactor: BioMAP Diversity Plus: CASM3C Assay for Tissue Factor Biomarker Activity (AID 2283052); details: primary human coronary artery smooth muscle cells; actives raise or lower the signal;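 note: cell surface tissue factor protein level read by ELISA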
[4] = read-out: Interferon-gamma inducible Protein 10 (IP10), CXCL10 (gene 3627); experiment: BSK_hDFCGF_IP10: BioMAP Diversity Plus: hDFCGF Assay for Interferon-gamma inducible Protein 10 (IP10) Biomarker Activity (AID 2283053); details: primary human foreskin fibroblasts; actives raise or lower the signal
In short: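 Chemical-treated human skin fibroblasts (primary) were sampled at 24 h for IP-10 by ELISA. Both increases and decreases relative to DMSO were scored.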

[5] = read-out: Urokinase-type plasminogen activator receptor (uPAR), PLAUR (gene 5329); experiment: BSK_CASM3C_uPAR: BioMAP Diversity Plus: CASM3C Assay for Urokinase-type plasminogen activator receptor (uPAR) Biomarker Activity (AID 2283054); details: primary human coronary artery smooth muscle cells; actives raise or lower the signal;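 note: cell-surface uPAR protein level quantified by ELISA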
[6] = read-out: Vascular cell adhesion molecule 1 (VCAM1), VCAM1 (gene 7412); experiment: BSK_CASM3C_VCAM1: BioMAP Diversity Plus: CASM3C Assay for Vascular cell adhesion molecule 1 (VCAM1) Biomarker Activity (AID 2283055); details: primary human coronary artery smooth muscle cells; actives raise or lower the signal;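 note: VCAM-1 protein level quantified by ELISA on the cells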
[7] = read-out: Collagen III, COL3A1 (gene 1281); experiment: BSK_hDFCGF_CollagenIII: BioMAP Diversity Plus: hDFCGF Assay for Collagen III Biomarker Activity (AID 2283056); details: primary human foreskin fibroblasts; actives raise or lower the signal
In short: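 Human foreskin fibroblast primary cultures sampled 24 h after dosing; Collagen III quantified by ELISA. Signal fitted bidirectionally against DMSO baseline.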

[8] = read-out: Epidermal growth factor receptor (EGFR), EGFR (gene 1956); experiment: BSK_hDFCGF_EGFR: BioMAP Diversity Plus: hDFCGF Assay for Epidermal growth factor receptor (EGFR) Biomarker Activity (AID 2283057); details: primary human foreskin fibroblasts; actives raise or lower the signal
In short: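 Cell-based multiplexed assay in primary human foreskin fibroblasts. EGFR is read by ELISA 24 h after treatment and compared with DMSO controls.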

[9] = read-out: Interleukin-8 (IL8), CXCL8 (gene 3576); experiment: BSK_hDFCGF_IL8: BioMAP Diversity Plus: hDFCGF Assay for Interleukin-8 (IL8) Biomarker Activity (AID 2283058); details: primary human foreskin fibroblasts; actives raise or lower the signal
In short: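 Primary human foreskin fibroblasts (hDFCGF system) dosed with chemical; IL-8 measured by ELISA 24 hours later. Bidirectional curve fitting relative to DMSO baseline; cytotoxicity tracked in parallel cultures by SRB total protein staining.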

[10] = BSK_hDFCGF_Proliferation: Cell Proliferation Assessment in the BioMAP Diversity Plus: hDFCGF Assay (AID 2283059); details: primary human foreskin fibroblasts;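 note: curves fitted for both rise and fall of signal versus DMSO baseline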
In short: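 Steps: dose primary human dermal fibroblasts (foreskin); […] fix in 10% TCA; stain with 0.1% SRB; read 560 nm; fit gain or loss of signal against DMSO.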

[11] = read-out: Macrophage colony-stimulating factor (MCSF), CSF1 (gene 1435); experiment: BSK_hDFCGF_MCSF: BioMAP Diversity Plus: hDFCGF Assay for Macrophage colony-stimulating factor (MCSF) Biomarker Activity (AID 2283060); details: primary human foreskin fibroblasts; actives raise or lower the signal
In short: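 Human foreskin fibroblast primary cultures; M-CSF measured by ELISA 24 hours after chemical dosing. Bidirectional fitting relative to DMSO, with overt cytotoxicity tracked by parallel SRB total-protein staining (0.1% SRB, 10% TCA fixation, 560 nm).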

[12] = BSK_hDFCGF_SRB: Viability Assessment in the BioMAP Diversity Plus: hDFCGF Assay (AID 2283061); details: primary human foreskin fibroblasts;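 note: cells exposed to compound for 24 h before the read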
In short: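 Human foreskin fibroblasts in 96-well plates were treated 24 h. Total protein was measured by 0.1% SRB staining after 10% TCA fixation, read at 560 nm. Data were fitted bidirectionally against DMSO.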

[13] = read-out: TIMP metallopeptidase inhibitor 1 (TIMP1), TIMP1 (gene 7076); experiment: BSK_hDFCGF_TIMP1: BioMAP Diversity Plus: hDFCGF Assay for TIMP metallopeptidase inhibitor 1 (TIMP1) Biomarker Activity (AID 2283062); details: primary human foreskin fibroblasts; actives raise or lower the signal
In short: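 Human foreskin fibroblast primary cultures dosed for 24 h; secreted/surface TIMP-1 quantified by ELISA. Bidirectional curve fitting against DMSO baseline; cytotoxicity tracked in parallel cultures by SRB total-protein staining.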

[14] = read-out: Monokine induced gamma interferon (MIG), CXCL9 (gene 4283); experiment: BSK_hDFCGF_MIG: BioMAP Diversity Plus: hDFCGF Assay for Monokine induced gamma interferon (MIG) Biomarker Activity (AID 2283063); details: primary human foreskin fibroblasts; actives raise or lower the signal
In short: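 MIG/CXCL9 measured by ELISA 24 h after dosing primary human skin fibroblasts. Activity fitted in both directions against DMSO controls. Cytotoxicity was checked in parallel cultures by SRB staining read at 560 nm.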

[15] = read-out: Matrix Metallopeptidase 1 (MMP1), MMP1 (gene 4312); experiment: BSK_hDFCGF_MMP1: BioMAP Diversity Plus: hDFCGF Assay for Matrix Metallopeptidase 1 (MMP1) Biomarker Activity (AID 2283064); details: primary human foreskin fibroblasts; actives raise or lower the signal
In short: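 Human foreskin fibroblasts exposed to chemical for 24 h; MMP1 detected by ELISA, with DMSO as baseline for bidirectional fitting.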

[16] = read-out: Vascular cell adhesion molecule 1 (VCAM1), VCAM1 (gene 7412); experiment: BSK_hDFCGF_VCAM1: BioMAP Diversity Plus: hDFCGF Assay for Vascular cell adhesion molecule 1 (VCAM1) Biomarker Activity (AID 2283065); details: primary human foreskin fibroblasts; actives raise or lower the signal;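 for AC50: VCAM-1 protein level quantified by ELISA after 24 h chemical exposure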
In short: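 Human foreskin fibroblast primary cells dosed with chemical, VCAM-1 measured by ELISA at 24 h. Bidirectional curve fitting relative to DMSO as negative control/baseline.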

[17] = read-out: Plasminogen activator inhibitor-1 (PAI1), SERPINE1 (gene 5054); experiment: BSK_hDFCGF_PAI1: BioMAP Diversity Plus: hDFCGF Assay for Plasminogen activator inhibitor-1 (PAI1) Biomarker Activity (AID 2283066); details: primary human foreskin fibroblasts; actives raise or lower the signal
In short: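 Human skin fibroblast cultures receive chemical for 24 h before PAI-1 is measured by ELISA; signal changes are fitted bidirectionally against DMSO-treated wells.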

[18] = read-out: Intercellular Adhesion Molecule 1 (ICAM1), ICAM1 (gene 3383); experiment: BSK_KF3CT_ICAM1: BioMAP Diversity Plus: KF3CT Assay for Intercellular Adhesion Molecule 1 (ICAM1) Biomarker Activity (AID 2283067); details: primary human keratinocytes with fibroblasts; actives raise or lower the signal
In short: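 Human keratinocyte–foreskin fibroblast co-culture was treated for 24 h. Cell-surface ICAM-1 was quantified by ELISA, fitted bidirectionally relative to DMSO. Cytotoxicity was checked in parallel cultures by SRB total-protein staining.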

[19] = read-out: Interferon-gamma inducible Protein 10 (IP10), CXCL10 (gene 3627); experiment: BSK_KF3CT_IP10: BioMAP Diversity Plus: KF3CT Assay for Interferon-gamma inducible Protein 10 (IP10) Biomarker Activity (AID 2283068); details: primary human keratinocytes with fibroblasts; actives raise or lower the signal
In short: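 KF3CT co-culture (keratinocytes + foreskin fibroblasts), 24 h compound, IP-10 by ELISA; bidirectional fit vs DMSO baseline.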

[20] = BSK_KF3CT_SRB: Viability Assessment in the BioMAP Diversity Plus: KF3CT Assay (AID 2283069); details: primary human keratinocytes with fibroblasts;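 note: read 24 h after compound addition; fitted for both signal gain and loss against DMSO baseline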
In short: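 Overt cytotoxicity is assessed as total protein by sulforhodamine B staining in parallel human skin co-cultures at 24 h after dosing. DMSO serves as negative control and baseline.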

Measured: AC50

O=C(O)C1(C(=O)Nc2ccc(Cl)cc2Cl)CC1
active: [7] 24.5 µM
inactive: all other assays above

C=CCOC(Cn1ccnc1)c1ccc(Cl)cc1Cl (stereo not drawn)
active: [4] 27 µM | [13] 30 µM | [17] 13.9 µM | [19] 5.07 µM
inactive: all other assays above

CCOC(=O)c1ccc(O)cc1
inactive: all assays above

N#CSCSc1nc2ccccc2s1
inactive: [2] | [3] | [9] | [20]
active: [1] 11.9 µM and 31.5 µM | [2] 36.7 µM | [3] 1.85 µM | [4] 1.49 µM and 227 nM | [5] 5.35 µM and 30 µM | [6] 6.34 µM and 27.7 µM | [7] 1.19 µM and 424 nM | [9] 2.43 µM | [10] 632 nM and 148 nM | [11] 1.56 µM and 1.28 µM | [12] 1.08 µM and 155 nM | [13] 1.63 µM and 148 nM | [14] 1.67 µM and 1.3 µM | [15] 1.82 µM and 1.61 µM | [16] 1.37 µM and 460 nM | [17] 1.72 µM and 627 nM | [18] 7.09 µM and 10.6 µM | [19] 7.03 µM and 11.6 µM | [20] 5.31 µM

CCOC(=O)[C@H](C)Oc1ccc(Oc2nc3ccc(Cl)cc3o2)cc1
active: [7] 3.97 µM | [10] 24.9 µM | [12] 508 nM | [19] 25.3 µM
inactive: all other assays above

CCC(O)=C1C(=O)CC(C(=O)O)CC1=O (stereo not drawn)
inactive: all assays above

Source: PubChem BioAssay (EPA / NIEHS)
